# Test results: publication PMC7862700, “An all-to-all approach to the identification of sequence-specific readers for epigenetic DNA modifications on cytosine”
# Assays:
# Assay in all cases: DAPPL (digital affinity profiling via proximity ligation, sequencing); 10 mM Tris-HCl pH 7.5, 50 mM NaCl, 1 mM DTT, 4% glycerol, room temperature, 30 min; GST-TFs on glutathione beads, 16-mer random dsDNA library, 0.1% formaldehyde crosslink after washing; high values mean tight binding
# Conditions in all cases: protein: recombinant; tags: N-terminal GST; dsDNA, one strand shown
# FLI1 = biological target: T1, FLI1 (Homo sapiens, UniProt Q01543 1-452)
# T1 sequence: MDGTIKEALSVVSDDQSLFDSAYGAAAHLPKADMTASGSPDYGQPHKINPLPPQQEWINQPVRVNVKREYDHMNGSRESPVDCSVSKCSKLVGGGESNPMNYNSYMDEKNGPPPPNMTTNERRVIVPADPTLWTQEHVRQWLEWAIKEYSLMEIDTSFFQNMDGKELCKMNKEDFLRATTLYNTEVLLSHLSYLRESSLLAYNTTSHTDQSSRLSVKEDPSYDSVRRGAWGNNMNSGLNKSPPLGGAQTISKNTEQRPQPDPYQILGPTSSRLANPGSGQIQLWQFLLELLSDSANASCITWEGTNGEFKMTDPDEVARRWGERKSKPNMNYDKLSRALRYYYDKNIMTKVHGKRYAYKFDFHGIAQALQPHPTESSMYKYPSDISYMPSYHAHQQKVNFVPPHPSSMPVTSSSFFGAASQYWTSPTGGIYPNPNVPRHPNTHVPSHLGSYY
# Summary of the method: (§1)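 Pools were built from human transcription factors expressed in yeast as GST fusions, captured on glutathione beads and DNA-barcoded, along with a tag-only sample. Incubation with 200 nmole of a 16-mer random double-stranded DNA library lasted 30 min at room temperature in Tris/NaCl/DTT/glycerol buffer, and was followed by washing, 0.1% formaldehyde crosslinking, proximity ligation, PCR amplification and Illumina NextSeq500 sequencing. Binding signal is the quotient of each hexamer's read frequency for a factor and its frequency for the tag-only sample.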
# GABPA = biological target: T2, GABPA (Homo sapiens, UniProt Q06546 1-454)
# T2 sequence: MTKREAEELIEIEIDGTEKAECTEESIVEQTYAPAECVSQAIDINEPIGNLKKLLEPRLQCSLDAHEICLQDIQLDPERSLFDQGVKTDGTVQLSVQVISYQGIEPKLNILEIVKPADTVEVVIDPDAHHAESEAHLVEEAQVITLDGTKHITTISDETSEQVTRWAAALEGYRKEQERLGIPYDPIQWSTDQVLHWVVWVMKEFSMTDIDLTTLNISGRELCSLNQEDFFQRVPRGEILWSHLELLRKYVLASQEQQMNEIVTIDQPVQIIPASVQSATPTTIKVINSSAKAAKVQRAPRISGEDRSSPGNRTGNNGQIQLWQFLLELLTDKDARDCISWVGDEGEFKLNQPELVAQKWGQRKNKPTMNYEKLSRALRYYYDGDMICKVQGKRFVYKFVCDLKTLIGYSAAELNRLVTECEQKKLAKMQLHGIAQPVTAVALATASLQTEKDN
# Summary of the method: as §1
# ERG = biological target: T3, ERG (Homo sapiens, UniProt P11308 1-479)
# T3 sequence: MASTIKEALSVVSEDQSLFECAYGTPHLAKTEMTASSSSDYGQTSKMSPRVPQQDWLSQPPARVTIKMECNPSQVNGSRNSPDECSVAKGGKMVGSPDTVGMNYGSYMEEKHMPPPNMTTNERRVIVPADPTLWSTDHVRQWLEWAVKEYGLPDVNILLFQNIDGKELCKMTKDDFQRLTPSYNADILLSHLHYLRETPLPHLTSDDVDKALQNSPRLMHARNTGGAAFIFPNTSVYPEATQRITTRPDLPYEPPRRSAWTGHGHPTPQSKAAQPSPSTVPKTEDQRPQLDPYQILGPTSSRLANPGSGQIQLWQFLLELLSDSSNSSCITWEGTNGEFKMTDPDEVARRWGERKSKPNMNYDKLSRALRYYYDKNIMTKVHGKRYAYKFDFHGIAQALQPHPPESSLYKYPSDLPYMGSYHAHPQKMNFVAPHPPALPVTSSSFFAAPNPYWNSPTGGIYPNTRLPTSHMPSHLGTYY
# Summary of the method: as §1
# ELF1 = ELF1 (Homo sapiens, UniProt P32519 1-619)
# Summary of the method: as §1
# EHF = biological target: T4, EHF (Homo sapiens, UniProt Q9NZC4 1-300)
# T4 sequence: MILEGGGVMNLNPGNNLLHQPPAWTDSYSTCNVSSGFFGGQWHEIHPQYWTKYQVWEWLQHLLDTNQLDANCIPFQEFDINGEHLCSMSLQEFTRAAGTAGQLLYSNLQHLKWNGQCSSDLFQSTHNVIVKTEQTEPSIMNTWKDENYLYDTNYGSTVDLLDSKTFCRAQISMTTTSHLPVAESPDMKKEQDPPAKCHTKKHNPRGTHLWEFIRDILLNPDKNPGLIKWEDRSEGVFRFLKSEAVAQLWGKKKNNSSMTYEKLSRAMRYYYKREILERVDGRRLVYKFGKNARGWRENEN
# Summary of the method: as §1
# SPI1 = SPI1 (Homo sapiens, UniProt P17947 1-270)
# Summary of the method: as §1
# SPIB = SPIB (Homo sapiens, UniProt Q01892 1-262)
# Summary of the method: as §1
# ETV5 = ETV5 (Homo sapiens, UniProt P41161 1-510)
# Summary of the method: as §1
# ELF4 = ELF4 (Homo sapiens, UniProt Q99607 1-663)
# Summary of the method: as §1
# ETV2 = biological target: T5, ETV2 (Homo sapiens, UniProt O00321 1-342)
# T5 sequence: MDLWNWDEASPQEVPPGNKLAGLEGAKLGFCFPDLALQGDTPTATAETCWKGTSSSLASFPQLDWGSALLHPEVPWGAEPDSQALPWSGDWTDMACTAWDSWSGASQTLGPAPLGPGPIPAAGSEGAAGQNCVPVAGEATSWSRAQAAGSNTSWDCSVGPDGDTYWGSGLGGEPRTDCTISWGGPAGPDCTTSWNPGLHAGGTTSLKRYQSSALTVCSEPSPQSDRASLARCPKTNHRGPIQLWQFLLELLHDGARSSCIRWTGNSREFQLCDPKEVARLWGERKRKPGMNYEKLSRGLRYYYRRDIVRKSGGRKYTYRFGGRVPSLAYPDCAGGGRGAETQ
# Summary of the method: as §1
# ELF3 = biological target: T6, ELF3 (Homo sapiens, UniProt P78545 1-371)
# T6 sequence: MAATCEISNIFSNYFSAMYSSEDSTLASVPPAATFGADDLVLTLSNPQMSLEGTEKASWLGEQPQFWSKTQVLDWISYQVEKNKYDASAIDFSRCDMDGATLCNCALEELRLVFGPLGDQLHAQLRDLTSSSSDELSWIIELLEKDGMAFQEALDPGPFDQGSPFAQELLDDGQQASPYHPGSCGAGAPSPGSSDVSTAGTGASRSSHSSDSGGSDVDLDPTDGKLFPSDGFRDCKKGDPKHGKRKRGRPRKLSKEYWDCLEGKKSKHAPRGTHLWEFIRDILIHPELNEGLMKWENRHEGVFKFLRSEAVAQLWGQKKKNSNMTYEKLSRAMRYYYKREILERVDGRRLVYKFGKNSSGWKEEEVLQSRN
# Summary of the method: as §1
# ETV1 = ETV1 (Homo sapiens, UniProt P50549 1-477)
# Summary of the method: as §1
# ERF = biological target: T7, ERF (Homo sapiens, UniProt P50548 1-548)
# T7 sequence: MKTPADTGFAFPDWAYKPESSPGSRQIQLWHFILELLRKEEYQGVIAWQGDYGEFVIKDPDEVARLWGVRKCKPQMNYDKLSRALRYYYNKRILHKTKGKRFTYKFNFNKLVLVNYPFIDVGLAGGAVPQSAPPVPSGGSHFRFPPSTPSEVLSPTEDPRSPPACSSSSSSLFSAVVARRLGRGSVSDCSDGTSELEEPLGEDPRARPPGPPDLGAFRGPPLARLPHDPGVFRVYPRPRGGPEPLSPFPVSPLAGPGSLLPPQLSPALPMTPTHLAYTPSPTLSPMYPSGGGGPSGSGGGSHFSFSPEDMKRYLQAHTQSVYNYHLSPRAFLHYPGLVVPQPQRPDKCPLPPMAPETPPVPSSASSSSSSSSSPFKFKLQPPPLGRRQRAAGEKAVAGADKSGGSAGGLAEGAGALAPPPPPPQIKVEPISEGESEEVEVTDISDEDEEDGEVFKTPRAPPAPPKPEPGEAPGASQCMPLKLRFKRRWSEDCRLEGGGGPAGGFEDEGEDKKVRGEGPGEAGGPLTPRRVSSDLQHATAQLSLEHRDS
# Summary of the method: as §1
# ETV3L = biological target: T8, ETV3L (Homo sapiens, UniProt Q6ZN32 1-361)
# T8 sequence: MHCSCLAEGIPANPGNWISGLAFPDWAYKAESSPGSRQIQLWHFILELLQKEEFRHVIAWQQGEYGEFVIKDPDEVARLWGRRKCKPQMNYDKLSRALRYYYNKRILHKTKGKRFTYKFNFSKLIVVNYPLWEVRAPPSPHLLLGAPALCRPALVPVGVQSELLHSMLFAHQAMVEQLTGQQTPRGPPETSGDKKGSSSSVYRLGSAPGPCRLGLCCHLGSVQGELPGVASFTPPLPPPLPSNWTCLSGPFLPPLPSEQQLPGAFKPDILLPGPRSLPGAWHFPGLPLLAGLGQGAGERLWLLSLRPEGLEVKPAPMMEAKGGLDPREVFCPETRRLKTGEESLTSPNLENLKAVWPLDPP
# Summary of the method: as §1
# ETS2 = biological target: T9, ETS2 (Homo sapiens, UniProt P15036 1-469)
# T9 sequence: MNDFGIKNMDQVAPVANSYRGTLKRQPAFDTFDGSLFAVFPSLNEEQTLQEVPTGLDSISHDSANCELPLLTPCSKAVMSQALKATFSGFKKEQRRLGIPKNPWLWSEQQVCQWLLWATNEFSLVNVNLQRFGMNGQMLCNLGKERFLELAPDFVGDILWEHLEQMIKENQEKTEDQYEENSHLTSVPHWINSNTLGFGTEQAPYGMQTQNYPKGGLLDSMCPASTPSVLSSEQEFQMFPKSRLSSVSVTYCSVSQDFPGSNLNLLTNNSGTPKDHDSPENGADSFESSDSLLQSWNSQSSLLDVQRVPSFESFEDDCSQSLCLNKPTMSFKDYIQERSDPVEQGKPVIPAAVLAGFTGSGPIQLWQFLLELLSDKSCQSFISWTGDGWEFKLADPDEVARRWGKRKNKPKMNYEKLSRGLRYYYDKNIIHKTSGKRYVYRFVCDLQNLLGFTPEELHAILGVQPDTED
# Summary of the method: as §1
# ETV7 = biological target: T10, ETV7 (Homo sapiens, UniProt Q9Y603 1-341)
# T10 sequence: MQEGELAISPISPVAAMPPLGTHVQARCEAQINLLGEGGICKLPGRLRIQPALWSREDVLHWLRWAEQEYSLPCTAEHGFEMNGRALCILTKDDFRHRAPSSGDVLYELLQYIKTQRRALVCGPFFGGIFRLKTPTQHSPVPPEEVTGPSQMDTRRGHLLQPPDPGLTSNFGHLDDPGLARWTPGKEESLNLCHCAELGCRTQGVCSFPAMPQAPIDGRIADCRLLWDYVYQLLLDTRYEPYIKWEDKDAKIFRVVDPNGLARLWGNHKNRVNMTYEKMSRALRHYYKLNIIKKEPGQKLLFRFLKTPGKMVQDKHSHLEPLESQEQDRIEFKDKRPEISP
# Summary of the method: as §1
# ETV1, sequence (P50549 whole entry): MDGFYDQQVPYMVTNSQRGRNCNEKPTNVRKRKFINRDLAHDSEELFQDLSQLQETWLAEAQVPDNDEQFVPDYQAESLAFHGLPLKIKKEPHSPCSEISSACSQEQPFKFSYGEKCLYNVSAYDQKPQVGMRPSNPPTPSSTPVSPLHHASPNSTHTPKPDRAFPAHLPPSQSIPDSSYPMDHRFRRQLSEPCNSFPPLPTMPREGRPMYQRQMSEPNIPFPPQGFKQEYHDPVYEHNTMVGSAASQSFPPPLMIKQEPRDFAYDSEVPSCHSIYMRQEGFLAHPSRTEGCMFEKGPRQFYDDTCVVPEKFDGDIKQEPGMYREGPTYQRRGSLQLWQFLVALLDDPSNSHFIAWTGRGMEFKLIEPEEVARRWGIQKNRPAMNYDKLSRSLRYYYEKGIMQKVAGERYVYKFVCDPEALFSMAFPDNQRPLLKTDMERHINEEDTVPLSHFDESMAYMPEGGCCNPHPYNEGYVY
# SPIB, sequence (Q01892 whole entry): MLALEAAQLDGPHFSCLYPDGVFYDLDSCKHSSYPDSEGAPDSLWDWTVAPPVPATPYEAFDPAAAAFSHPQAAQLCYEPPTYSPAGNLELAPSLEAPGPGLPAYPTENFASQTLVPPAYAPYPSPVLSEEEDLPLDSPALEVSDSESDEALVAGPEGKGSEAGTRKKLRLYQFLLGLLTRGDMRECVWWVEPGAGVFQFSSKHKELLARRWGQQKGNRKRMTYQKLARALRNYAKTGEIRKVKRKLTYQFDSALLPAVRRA
# ETV5, sequence (P41161 whole entry): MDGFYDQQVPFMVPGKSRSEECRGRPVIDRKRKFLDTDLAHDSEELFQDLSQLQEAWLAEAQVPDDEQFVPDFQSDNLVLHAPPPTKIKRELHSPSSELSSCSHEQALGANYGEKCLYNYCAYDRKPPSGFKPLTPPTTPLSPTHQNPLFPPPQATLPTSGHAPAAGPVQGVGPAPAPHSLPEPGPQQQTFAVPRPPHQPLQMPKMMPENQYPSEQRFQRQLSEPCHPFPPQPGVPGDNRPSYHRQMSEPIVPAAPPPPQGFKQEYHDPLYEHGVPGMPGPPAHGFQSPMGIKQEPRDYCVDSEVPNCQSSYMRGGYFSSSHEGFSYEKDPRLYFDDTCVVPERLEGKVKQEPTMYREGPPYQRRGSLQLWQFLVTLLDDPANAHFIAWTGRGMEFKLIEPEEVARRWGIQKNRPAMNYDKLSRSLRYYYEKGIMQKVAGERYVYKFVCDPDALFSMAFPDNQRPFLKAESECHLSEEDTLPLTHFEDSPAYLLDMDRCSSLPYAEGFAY
# ELF4, sequence (Q99607 whole entry): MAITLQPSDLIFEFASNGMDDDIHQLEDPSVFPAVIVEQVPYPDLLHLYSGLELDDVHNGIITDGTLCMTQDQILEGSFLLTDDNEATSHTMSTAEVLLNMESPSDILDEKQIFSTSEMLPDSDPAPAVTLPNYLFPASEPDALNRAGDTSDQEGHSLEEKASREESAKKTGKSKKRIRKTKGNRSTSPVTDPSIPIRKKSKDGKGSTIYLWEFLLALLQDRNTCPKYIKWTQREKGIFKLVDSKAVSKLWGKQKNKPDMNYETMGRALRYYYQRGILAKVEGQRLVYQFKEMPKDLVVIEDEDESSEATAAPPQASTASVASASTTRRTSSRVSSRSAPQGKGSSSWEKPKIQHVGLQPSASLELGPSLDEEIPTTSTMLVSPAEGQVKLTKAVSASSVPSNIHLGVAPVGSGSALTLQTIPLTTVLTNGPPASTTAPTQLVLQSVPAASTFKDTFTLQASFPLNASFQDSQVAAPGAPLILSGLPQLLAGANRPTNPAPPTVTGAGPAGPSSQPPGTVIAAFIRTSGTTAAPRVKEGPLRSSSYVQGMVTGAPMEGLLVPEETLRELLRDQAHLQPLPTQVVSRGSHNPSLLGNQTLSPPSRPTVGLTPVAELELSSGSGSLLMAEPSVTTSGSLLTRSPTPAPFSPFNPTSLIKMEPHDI
# ELF1, sequence (P32519 whole entry): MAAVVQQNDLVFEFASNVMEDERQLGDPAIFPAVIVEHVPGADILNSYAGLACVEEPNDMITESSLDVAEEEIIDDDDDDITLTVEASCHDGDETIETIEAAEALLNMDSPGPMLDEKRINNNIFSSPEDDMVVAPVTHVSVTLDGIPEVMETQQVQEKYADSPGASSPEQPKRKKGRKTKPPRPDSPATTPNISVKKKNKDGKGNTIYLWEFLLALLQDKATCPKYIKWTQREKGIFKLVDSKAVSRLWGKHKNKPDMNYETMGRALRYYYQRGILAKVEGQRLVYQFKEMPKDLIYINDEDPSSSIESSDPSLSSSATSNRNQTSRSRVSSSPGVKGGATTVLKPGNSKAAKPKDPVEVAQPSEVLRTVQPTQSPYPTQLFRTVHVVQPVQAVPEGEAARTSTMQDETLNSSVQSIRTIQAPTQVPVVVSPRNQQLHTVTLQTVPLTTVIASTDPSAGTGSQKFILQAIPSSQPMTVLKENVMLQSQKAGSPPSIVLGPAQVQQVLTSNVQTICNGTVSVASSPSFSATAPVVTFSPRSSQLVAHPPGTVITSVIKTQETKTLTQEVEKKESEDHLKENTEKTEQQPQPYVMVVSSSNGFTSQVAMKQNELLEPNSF
sequence,measurement,setting,value
TGTGGT,binding signal,FLI1,"1.08 fold enrichment (6-mer frequency, TF over GST control)"
same,binding signal,GABPA,"1.09 fold enrichment (6-mer frequency, TF over GST control)"
same,binding signal,ERG,"1.07 fold enrichment (6-mer frequency, TF over GST control)"
same,binding signal,ELF1,"1.01 fold enrichment (6-mer frequency, TF over GST control)"
same,binding signal,EHF,"1.08 fold enrichment (6-mer frequency, TF over GST control)"
same,binding signal,SPI1,"1.05 fold enrichment (6-mer frequency, TF over GST control)"
same,binding signal,SPIB,"1.16 fold enrichment (6-mer frequency, TF over GST control)"
same,binding signal,ETV5,"1.04 fold enrichment (6-mer frequency, TF over GST control)"
same,binding signal,ELF4,"1.04 fold enrichment (6-mer frequency, TF over GST control)"
same,binding signal,ETV2,"1.07 fold enrichment (6-mer frequency, TF over GST control)"
same,binding signal,ELF3,"1.2 fold enrichment (6-mer frequency, TF over GST control)"
same,binding signal,ETV1,"1.01 fold enrichment (6-mer frequency, TF over GST control)"
same,binding signal,ERF,"1.06 fold enrichment (6-mer frequency, TF over GST control)"
same,binding signal,ETV3L,"1.04 fold enrichment (6-mer frequency, TF over GST control)"
same,binding signal,ETS2,"1.05 fold enrichment (6-mer frequency, TF over GST control)"
same,binding signal,ETV7,"1.11 fold enrichment (6-mer frequency, TF over GST control)"
